The results in this text go back to PubChem BioAssay AID1671194 (National Center for Advancing Translational Sciences (NCATS), 2021).

Among all 140,000 compounds or so, about 240 (0.17%) were called active. Another 9% or so got no clear call; they are omitted. The call rests on the fitted dose curve; in most records, active means well fitted inhibition curve with a large enough effect; inconclusive means small, poorly fitted or top-dose-only effect; inactive means no such curve, though single readings can be large or run the other way. The list comes from a sample in which actives are over-represented; it also holds similar structures and randomly drawn compounds.
Potency means the concentration at half of the fitted maximal effect.

The nature of the experiment: Primary qHTS assay for inhibitors of alpha-synuclein gene (SNCA) expression. Further: nearly all actives have a fitted effect of over 45% in size. As to conditions: HEK-293 SNCA-luciferase knock-in, luminescence, 24 h; series mostly up to 57.2 µM; activity change, negative = inhibition: at the top concentration. From the text: Assay Submitter (PI): Daniel R. Scoles Ph.D.
Department of Neurology, University of Utah, Salt Lake City, Utah
Accumulation of alpha-synuclein is a main underlying pathological feature of Parkinson's disease (PD) and alpha-synucleinopathies, for which lowering expression of the alpha-synuclein gene (SNCA) is a potential therapeutic avenue. Using a cell-based luciferase reporter of SNCA expression we performed a quantitative high throughput screen (qHTS) of 155,885 compounds in dose response. The screening assay was generated using genome editing to insert the luciferase gene downstream and in frame of the SNCA gene in HEK-293 cells (1). A viability counterscreen using GF-AFC was used to eliminate cytotoxic and false positive compounds. After in silico analysis (clustering, removal of frequent hitter nuisance chemotypes), inhibitor compounds from the primary screen were selected for follow up and re-tested at 11-doses in the SNCA-luc cells (luciferase and GF-AFC confirmation), and in CMV-luc expressing cell line to flag general transcriptional repressors.
Described herein are the results of the primary screen for SNCA inhibitors; decrease in luciferase signal (inhibition of the SNCA gene expression) is the desired output for this assay.
1. Dansithong, W., Paul, S., Scoles, D. R., Pulst, S. M., and Huynh, D. P. (2015) Generation of SNCA Cell Models Using Zinc Finger Nuclease (ZFN) Technology for Efficient High-Throughput Drug Screening. PLoS ONE 10, e0136930.
SEQUENCE No. (e.g., 1, 2, 3, etc.); […] (e.g., Cells, Incubation, Reagent, etc.); VALUE; DESCRIPTION
1; Cells; 4 uL; Dispense 1500 HEK-293-SNCA-luc cells/well into Greiner 1536-well white / solid bottom tissue culture treated plate. The plate was covered with metal lids with gas-exchange holes.
2; Incubate; 24 hours; Incubate at 37C, 5% CO2, 95% RH.
3; Compounds; 23 nL; Compounds and controls were transferred via a Kalypsys Pin Tool (Wako USA) equipped with a 1536-slotted pin array. The plate was covered with metal lids with gas-exchange holes.
4; Incubate; 24 hours; Incubate at 37C, 5% CO2, 95% RH.
5; Dispense; 1 uL; Dispense Gly-Phe-7-amino-4-trifluoromethylcoumarin (GF-AFC, prepared at 125 uM in PBS) was added. The plate was covered with metal lids with gas-exchange holes.
6; Incubate; 30 min; Incubate at 37C, 5% CO2.
7; Detector; Fluorescence; Measure fluorescence with ViewLux microplate reader (PerkinElmer) equipped with 405/10 excitation and 540/25 emission filters.
8; Dispense; 3 uL; Dispense ONE-Glo ([…]) lucifase detection reagent was added to each well. Plates were covered with metal lids with gas-exchange holes.
9; Incubate; 15 min; Incubate at room temperature.
10; Detector; Luminescence; Measure luminescence with ViewLux microplate reader (PerkinElmer) equipped with clear filters.
NOTES (numbers refer to sequence above)
1; HEK-293-SNCA-luc were cultured and suspended in phenol-red free DMEM (4.5 g/L glucose, 25 mM HEPES, cat #21063 (Thermo)).
3; Compounds were added to the assay plate in an 11-point intra plate dose response, 1:3 titration in DMSO with a final concentration range of […]. Vehicle-only plates, with DMSO being pin-transferred to every well, were inserted at the beginning of screening runs to confirm expected assay performance. Activity was normalized to wells containing medium only (-100% activity, full inhibition) and SNCA-luc cells treated with DMSO vehicle control (0% activity), contained on the same plate as test samples.
10; Signals were analyzed, and dose-response curves were fit using the Hill equation. Compounds in curve classes -1.1, -1.2, -2.1, -2.2 in the SNCA-luc assay were considered active. Compounds were eliminated from further consideration if also active (curve class -1.1, -1.2, -1.3, -1.4, -2.1, -2.2, -2.3, -2.4) in the GF-AFC cytotoxicity assay.
A general note: Quantitative high-throughput screening tests each substance at several concentrations.
`c1ccc(CNC[C@H]2Cn3cc(-c4ccccc4)nc3CO2)cc1`: the “activity change, negative = inhibition” value is 84.9% [at 87.6 µM] (inactive).

Consider `O=C(NCc1ccccc1)C1CCN(c2nccc(Nc3ccccc3Cl)n2)CC1`, for which the “activity change, negative = inhibition” value was 15.5% (inactive). Turning to `COc1cccc(CNC(=O)N2CCCC3(C2)Nc2cccnc2NC3=NC2CCCC2)c1` (stereo not drawn), the “activity change, negative = inhibition” value is -21.6% (inactive). Consider `Cc1ccc(C(=O)N2CCC3(CC2)NC(=O)N(Cc2ccc(F)cc2)C3=O)cc1`, for which the “activity change, negative = inhibition” value was 7.66% (inactive). Same read-out and setting: with `Cc1ccccc1-c1ccnc(-c2nnc(C)n2C(C)C)c1` the figure was -7.25% [at 87.6 µM] (inactive). Same read-out and setting: with `Cc1ccc(-c2noc([C@@H]3C[C@@H](O)CN3Cc3cccc(C#N)c3)n2)cc1F` the figure was 50% [at 87.6 µM] (inactive); with `CC(C)=CCC1(CO)CCCN(Cc2ccccc2OCCO)C1` (stereo not drawn), -6.74% (inactive); with `CC1=C[C@@H](CN2CCCC2)[C@H](C(C)C)C[C@H]1Cc1nnc(-c2ccc([N+](=O)[O-])cc2)o1`, -27.7% [at 87.6 µM] (inactive).

In the case of `O=C(Cc1ccccn1)N1CCC(C(=O)N2CCC(N3CCCC3=O)CC2)CC1`, the “activity change, negative = inhibition” value was 23% (inactive). As for `CC[C@H]1CN(C(=O)Nc2cccc(C(F)(F)F)c2)CC[C@H]1CC(=O)NCCSC`, the “activity change, negative = inhibition” value is -20% [at 87.6 µM] (inactive). On to `CC(C)CNC(=O)C1CCCN(c2nccc(Nc3ccccc3F)n2)C1` (stereo not drawn), for which the “activity change, negative = inhibition” value was -8.89% (inactive). Still for that read-out and setting: with `O=C(Cc1ccccn1)N1CCCC(C(=O)N2CCC(c3nc4ncccc4[nH]3)CC2)C1` (stereo not drawn) the figure was -25.7% (inactive).

For the compound `CC(=O)c1cnc2ccc(-c3cc(Cl)c(O)c(Cl)c3)nc2c1NC1CCC(CN(C)C)CC1` (stereo not drawn), the Potency was 0.027 µM (active). Regarding `COc1ccc(-c2ncc3c(n2)OCCN(CC2CC2)C3=O)cc1`, the “activity change, negative = inhibition” value is -22.4% [at 87.6 µM] (inactive). In the case of `CC(=O)N1CCC(N[C@H]2C[C@@H](Cc3cc(CN(C)c4ccccc4)on3)C2(C)C)CC1`, the “activity change, negative = inhibition” value is 4.87% [at 87.6 µM] (inactive). As for `Cn1ncc2c(C(=O)NCc3cccnc3)cc(C(C)(C)C)nc21`, the “activity change, negative = inhibition” value was -10.6% (inactive). On to `COCCOCC1(CNS(=O)(=O)c2c(C)noc2C)C[C@@H](O)[C@@H](O)C1` (stereo partly drawn), for which the “activity change, negative = inhibition” value is 4.32% [at 87.6 µM] (inactive). For the compound `CCCn1c(NCc2ccc(N(CC)CC)cc2)nc2ccccc21`, the Potency was 17.8 µM (active). On to `COc1cccc(CNC(=O)c2cc(-c3cccnc3)nc3c2cnn3C)c1`, for which the “activity change, negative = inhibition” value is -17.4% (inactive). Turning to `CC(=O)N1CCN(C(=O)C2CCCN2Cc2ccc(-c3cc(C)cc(C)c3)cc2)CC1` (stereo not drawn), the “activity change, negative = inhibition” value is 22.3% (inactive). In the case of `CC1(C)[C@H](Cc2cc(CC3CCCCC3)on2)C[C@@H]1NC1CCOCC1`, the “activity change, negative = inhibition” value is -20.1% [at 87.6 µM] (inactive). Consider `CCOc1ccc(N(Cc2ccccc2)C(=O)c2nc(S(C)(=O)=O)ncc2Cl)cc1`, for which the Potency is 6.31 µM (active). In the case of `COCCNC(=O)[C@@H]1C[C@H](Oc2cccnc2)CN1C(=O)C1CC=CC1`, the “activity change, negative = inhibition” value is 9.07% (inactive). On to `COCC(=O)N1CC(C(=O)NCCc2ccccn2)C2(CCOCC2)C1` (stereo not drawn), for which the “activity change, negative = inhibition” value is -5.39% (inactive).

As to `O=C(NCCc1ccccc1)C1=NO[C@@H]2CN(Cc3ccc(F)cc3)C[C@H]12`, the “activity change, negative = inhibition” value is -24% [at 87.6 µM] (inactive). As to `O=C1NCCCCCCN(Cc2ccncc2)[C@@H]2CN(CC3CC3)CC[C@@H]12`, the “activity change, negative = inhibition” value is -21.1% (inactive). The same measure, in the same setting: with `COc1ccc(-c2cn3cc(C(=O)NCc4ccc(F)cc4)nc3s2)cc1` the figure was -7.67% (inactive).

On to `Cc1ccc(CNC(=O)c2ccc3c(c2)CN(Cc2cccnc2Cl)CCO3)cc1`, for which the “activity change, negative = inhibition” value is 9.94% (inactive). For the compound `NCc1ccccc1-c1cccc(O)c1`, the “activity change, negative = inhibition” value was -17.9% [at 87.6 µM] (inactive). As to `COc1ccccc1CCC(=O)N1C[C@H](N)C[C@H]1C(=O)NC(C)C`, the “activity change, negative = inhibition” value was -20.2% (inactive). Consider `N#Cc1cccc(-c2c(C(=O)NCCc3ccccc3)nc3sccn23)c1`, for which the “activity change, negative = inhibition” value was 21.4% (inactive).

On to `CCOc1cccc(CNC(=O)CC2CCCCN(Cc3ccccc3)C2=O)c1` (stereo not drawn), for which the “activity change, negative = inhibition” value is -19.5% (inactive). As for `CCN(CC)Cc1ccc2c(c1)CN(C(=O)Cc1c[nH]c3ccccc13)CCO2`, the “activity change, negative = inhibition” value was 1.62% (inactive).

For `CCN(CC)C(=O)CSc1nc2ccsc2c(=O)n1Cc1ccccc1Cl`, the “activity change, negative = inhibition” value was -0.0876% (inactive). Take `CS(=O)(=O)N(Cc1ccccn1)C1CN(C(=O)NCCc2ccccc2)C1`: the “activity change, negative = inhibition” value was -15.2% (inactive).

As to `CCCCn1c(=O)c(C(=O)N2CCN(C(=O)c3ccccc3)CC2)nc2cccnc21`, the “activity change, negative = inhibition” value is -2.39% (inactive). Consider `CN(C)c1ccc(CN[C@H]2[C@H](O)[C@@H](N3CCC(Cc4ccccc4)CC3)[C@@H]3OC[C@H]2O3)cc1`, for which the “activity change, negative = inhibition” value was -9.07% (inactive). Consider `COc1ccc(Nc2cnc3ccc(-c4ccc(OC)nc4)nn23)cc1`, for which the “activity change, negative = inhibition” value was 16% [at 87.6 µM] (inactive). As for `O=S(=O)(c1cccc(F)c1)N1CC[C@@H]2COCCN(Cc3cccnc3)[C@@H]2C1`, the “activity change, negative = inhibition” value is 16.8% (inactive). On the same count and under the same terms, the result for `Cc1ccc(C(=O)N2CCC(N3CC4CC(C3)[C@H]3CCCC(=O)N3C4)CC2)s1` (stereo partly drawn) reads -10.4% (inactive). On to `O=C(c1n[nH]c2c1CCCC2)N1CCC2(CC1)NC(=O)N(c1ccc(F)cc1)N2`, for which the “activity change, negative = inhibition” value is 0.129% (inactive). In the case of `O=C(NCc1ccc(F)cc1)c1nc(-c2ccccc2)c2ccccn12`, the “activity change, negative = inhibition” value is -74.1% (inactive). As to `O=C(NCc1cccc(F)c1)c1c[nH]c2ncccc12`, the “activity change, negative = inhibition” value is 38.6% [at 87.6 µM] (inactive). The same measure, in the same setting: with `O=C([C@@H]1C[C@H](c2ccc(F)cc2)N([S+](=O)([O-])C2CC2)C1)N1CCN(c2ccccn2)CC1` the figure was 54.6% (inactive); with `COc1ccccc1-c1[nH]nc2ncc(-c3cccc(CO)c3)nc12`, 40% [at 87.6 µM] (inactive). The same measure, in the same setting: with `CCCNC(=O)C(NC(=O)c1ccccc1C)C1CCN(C(=O)c2ccc(OC)cc2)CC1` (stereo not drawn) the figure was 17.1% (inactive); with `Cc1nnc(-c2cc(-c3ccccc3)ccn2)n1CCc1ccccc1`, 32.3% [at 87.6 µM] (inactive); with `COc1cc(OC)c(CNC(=O)c2c(C)noc2-c2cc(OC)c(OC)c(OC)c2)c(OC)c1`, -14% (inactive). As to `CN(Cc1ccccc1)C(=O)CC1CCN(C(=O)CCC2CCCC2)C1` (stereo not drawn), the “activity change, negative = inhibition” value is 5.5% (inactive).

Consider `COCCN1C(=O)N(C)C(=O)C12CCN(Cc1cc(F)ccc1F)C2` (stereo not drawn), for which the “activity change, negative = inhibition” value is -6.12% (inactive). Regarding `COc1ccc(CC(=O)NC2CCN(c3cc(-c4ccccc4)[nH]n3)CC2)cc1`, the “activity change, negative = inhibition” value was 0.566% (inactive). On the same count and under the same terms, with `Cc1cccc(Cc2c(C)nc3nc(SCc4ccccc4Cl)nn3c2C)c1` the figure was 12.7% (inactive); with `O=C1NCCCCCN(C(=O)Cc2ccccc2)[C@@H]2C[C@@H](C(=O)N3CCc4ccccc4C3)C[C@H]12`, -16.4% (inactive); with `Cc1nc(N2CCC(NCCNc3ccncc3C)CC2)c2ccsc2n1`, -2.65% (inactive). As for `COC(=O)c1cccc(NC(=O)N2CCc3c(nc4cc(-c5ccccc5)[nH]n4c3=O)C2)c1`, the “activity change, negative = inhibition” value was 37.1% (inactive). As to `Cc1cccc(-n2ccnc2SCC(=O)Nc2cccc3ccccc23)c1C`, the Potency was 20 µM (active). For the compound `Cc1ccccc1C(=O)N1CCC(C(=O)N2CCC(c3nc4ccncc4[nH]3)C2)CC1` (stereo not drawn), the “activity change, negative = inhibition” value is 6.85% (inactive). On the same count and under the same terms, with `O=C1CO[C@H]2CN(C3CCC3)C[C@H]2N1Cc1ccc(OC(F)(F)F)cc1` the figure was -24.4% [at 87.6 µM] (inactive); with `O=C1NC2(Cc3ccccc31)CN([S+](=O)([O-])c1ccccc1)C2`, -1.01% (inactive); with `Cc1ccc(OCC(=O)N2CCC(c3nn(C)c4c3COCC4)CC2)cc1`, 1.65% (inactive). On the same count and under the same terms, the result for `COc1ccc(CN2CC(Oc3ccc(OC)cc3)C2)cc1` reads -5.4% [at 87.6 µM] (inactive).

Consider `COc1ccc2[nH]cc(CCNc3cc(-c4ccccc4CN(C)C)ncn3)c2c1`, for which the “activity change, negative = inhibition” value is -19.4% (inactive). On to `COc1ccc(OC)c(CN2CCC3(CC2)COCCN3C(=O)OCc2ccccc2)c1`, for which the “activity change, negative = inhibition” value is -4.88% (inactive).
